Source: PubChem (National Center for Advancing Translational Sciences (NCATS))
DT40 TDP1 CPT = growth inhibition of DT40 Tdp1-/-;hTDP1 cells with camptothecin (screen for TDP1 inhibitors). chicken DT40 Tdp1-/-;hTDP1 cells + 20 nM CPT, ATP luminescence, 48 h. Potency, µM (highest dose often 46.2 µM), actives largely listed as inhibitors. 420,000 compounds, 12% hits. AID 686979; further: nearly all actives have a fitted effect of over 55% in size
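Chicken DT40 Tdp1-/- cells stably complemented with human TDP1 were seeded at 400 cells/well in medium containing 20 nM camptothecin, exposed to pin-transferred compounds, and grown at 37 °C for at least 48 hr. Viability was read as ATP luminescence.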
ELG1 DNA repair = blocks ELG1-dependent DNA repair in HEK293T cells; 330,000 compounds, 2.3% hits; Potency, µM (doses to about 46.1 µM), actives largely listed as inhibitors; HEK293T ELG1-luciferase reporter, luminescence, 16 h; DNA damage induced by 5-fluorouridine; further: nearly all actives have a fitted effect of over 55% in size
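Overnight (16 hr) co-exposure of 2,000 cells/well to 5-fluorouridine and compound at 37 °C preceded detection. Luciferase was quantified via ONE-Glo luminescence; loss of signal denotes inhibition.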
HT1080NT lethal = kills 2HG-producing HT-1080-NT fibrosarcoma cells; HT-1080-NT fibrosarcoma viability, CellTiter-Glo ATP luminescence, 48 h; Potency, µM (titrated, usually from 46.1 µM), most hits filed as cytotoxic; 360,000 compounds, 1.6% hits; AID 686970;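 further: NT is the 2HG producing partner of a matched IDH1 knockdown line; nearly all actives have a fitted effect of over 55% in size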
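Viability of the 2HG-overproducing fibrosarcoma line after 48 hours of compound exposure at 37 degrees C was determined by luminescence with CellTiter-Glo, and concentration-effect curves were then fitted and categorized.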
IL1B secr inh = blocks inflammasome-driven IL-1 beta release | THP-1 LPS/ATP IL-1B secretion, AlphaLISA, 16 h; active compounds read low | activity change, % at 57.5 µM | 360,000 compounds, 4.7% hits | AID 743279; in the data active means activity change below about -50%; inconclusive means mostly about -30% to -49%
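Secreted IL-1B measured by AlphaLISA bead assay after 16 h compound exposure of THP-1 cells; compounds (final up to 57.5 uM) added 1 h before LPS (250 ng/mL) and ATP (1.25 mM) stimulation; lower signal means less secretion.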
TDP1 cell noCPT = qHTS for Inhibitors of human tyrosyl-DNA phosphodiesterase 1 (TDP1): qHTS in cells in absence of CPT; 420,000 compounds, 15% hits; AID 686978, 2013; DT40 Tdp1-/- hTDP1 cells, no CPT, ATP luminescence, 48 h; Potency, µM (top dose mostly 46.2 µM), most hits filed as inhibitors; further: nearly all actives have a fitted effect of over 55% in size
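Stably hTDP1-transfected Tdp1-null chicken DT40 cells were treated with library compounds minus camptothecin and grown for at least 48 hr at 37 °C, after which cellular ATP was quantified by luminescence.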
HT1080 IDH1KD tx = toxicity to HT-1080 IDH1 knockdown cells (counter line). HT-1080 IDH1 knockdown viability, ATP luminescence, 48 h. Potency, µM (titrated, usually from 46.1 µM), most hits filed as cytotoxic. 360,000 compounds, 2% hits. AID 686971
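Viability of IDH1-knockdown HT-1080 fibrosarcoma cells was assessed by CellTiter-Glo after 48 h at 37 °C with titrated compound; concentration-effect curves were classified by fit quality and response size.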
Of the large screens only hits and unclear results are named; the others gave an inactive call. Shown are actives, neighbours in structure and some others; about 19% of the full set was active somewhere. Unless noted, the call rests on the fitted dose curve; in most records, active means well fitted curve in the direction sought with a large enough effect; inconclusive means small, poorly fitted or top-dose-only effect, or another doubt; inactive means no such curve, though single readings can be large; an effect the other way counts as inactive or inconclusive.

O=C(O)COc1ccccc1/C=N/NC(=O)c1cc(-c2ccccc2)nc2ccccc12	none
O=C(C[n+]1csc2ccccc21)c1cccc([N+](=O)[O-])c1	DT40 TDP1 CPT 11µM, TDP1 cell noCPT 10µM (no result: ELG1 DNA repair, HT1080NT lethal, IL1B secr inh, HT1080 IDH1KD tx)
Cn1c(=O)c(-c2ccc(F)c(F)c2)nc2cncnc21	none (no result: ELG1 DNA repair, HT1080NT lethal, IL1B secr inh, HT1080 IDH1KD tx)
O=C(Nc1ccc(-c2nnc3n2CCCCC3)cc1)c1cc2ccccc2o1	DT40 TDP1 CPT inconclusive, ELG1 DNA repair inconclusive, IL1B secr inh -199, TDP1 cell noCPT inconclusive
O=C(COC(=O)/C=C/c1ccc(C(F)(F)F)cc1)NCCC1=CCCCC1	none
O=c1c2ccccc2nc(-c2ccc(Br)cc2)n1Cc1ccccc1	DT40 TDP1 CPT 8.2µM, TDP1 cell noCPT 23µM
C[n+]1cccc(Br)c1	none (no result: ELG1 DNA repair, HT1080NT lethal, IL1B secr inh, HT1080 IDH1KD tx)
COc1ccc(C(=O)c2ccc(Br)cc2)c2ccccc12	DT40 TDP1 CPT inconclusive, TDP1 cell noCPT inconclusive
Cc1cc2ccccc2n1CCNC(=O)C(C)Oc1ccccc1 (stereo unspecified)	DT40 TDP1 CPT 23µM, ELG1 DNA repair inconclusive
COc1cccc(C2CC(=O)N(c3ccc(F)cc3)C3=C2C(=O)OC3)c1OC (stereo unspecified)	none (no result: ELG1 DNA repair, HT1080NT lethal, IL1B secr inh, HT1080 IDH1KD tx)
Cc1cc(Br)cn2c(Cc3cccc(Cl)c3)c(-c3cccc(Cl)c3)nc12	DT40 TDP1 CPT inconclusive, TDP1 cell noCPT 26µM (no result: ELG1 DNA repair)
COc1ccc(Cl)cc1S(=O)(=O)Nc1cccc(-c2ccc(N3CCCC3)nn2)c1	none (no result: ELG1 DNA repair, HT1080NT lethal, IL1B secr inh, HT1080 IDH1KD tx)
Cc1cc(C)c(NC(=O)Nc2sc3nc4n(c(=O)c3c2C)CCC(C)CC4)c(C)c1 (stereo unspecified)	none (no result: ELG1 DNA repair, HT1080NT lethal, IL1B secr inh, HT1080 IDH1KD tx)
COc1ccc(-c2nnc(-c3ccccc3O)o2)cc1	DT40 TDP1 CPT inconclusive, ELG1 DNA repair inconclusive, HT1080NT lethal inconclusive, TDP1 cell noCPT 10µM
COc1ccc(C(=O)OCCc2sc[n+](CC(=O)c3ccccc3)c2C)cc1	DT40 TDP1 CPT inconclusive, IL1B secr inh -55, TDP1 cell noCPT inconclusive
NC(=O)c1sc2nc3c(c(-c4ccco4)c2c1N)CCC3	DT40 TDP1 CPT inconclusive, ELG1 DNA repair inconclusive, IL1B secr inh -80, TDP1 cell noCPT 14µM
Cc1ccc(/C=N/Nc2nnc(Cl)c3ccccc23)cc1	DT40 TDP1 CPT 23.1µM, ELG1 DNA repair inconclusive, IL1B secr inh -62.0, TDP1 cell noCPT 20.6µM
Cc1cccc(N2CCN(C(=O)NC(C)c3ccc(F)c(F)c3)CC2)c1C (stereo unspecified)	DT40 TDP1 CPT inconclusive, TDP1 cell noCPT inconclusive
O=C(OCc1cn([C@@H]2C[C@H](c3ccc(Cl)cc3)N(C(=O)c3cccs3)C[C@H]2O)nn1)c1ccccc1	TDP1 cell noCPT inconclusive (no result: ELG1 DNA repair)
COc1ccc(C(=O)C2CCCN(C(=O)Cn3nc(C)nc3C)C2)cc1F (stereo unspecified)	none (no result: ELG1 DNA repair)
CC(C)(C)c1ccc(C(=O)NC(=S)N2CCCC2)cc1	ELG1 DNA repair inconclusive, TDP1 cell noCPT inconclusive
O=C(c1cc(S(=O)(=O)N2CCN(c3ccccc3)CC2)ccc1Cl)N1CCCC(C(F)(F)F)C1 (stereo unspecified)	DT40 TDP1 CPT 15µM, TDP1 cell noCPT inconclusive
CCNC(=O)C1(C)CCCN(C(=O)c2cc(C)n(C(C)(C)C)n2)C1 (stereo unspecified)	DT40 TDP1 CPT 7.31µM, HT1080 IDH1KD tx inconclusive (no result: ELG1 DNA repair)
C#CCN(C[C@H]1[C@H](OC(=O)NCC2CCCCC2)[C@H](OC(=O)NCC2CCCCC2)C[C@@H](C(=O)OC)[C@H]1C(=O)OC)S(=O)(=O)c1ccc(C)cc1	DT40 TDP1 CPT 2.9µM, TDP1 cell noCPT 2.9µM (no result: ELG1 DNA repair)
